Screening data as filed in PubChem BioAssay.
TGFb SMAD3 inh: inhibitors of TGF-b signaling | AID 588855 | Potency, µM (titrated, usually from 46.1 µM), inactives show top-dose activity, negative = inhibition, most hits filed as inhibitors | HepG2 CAGA-GFP TGF-b/SMAD3 reporter, GFP fluorescence, 18 h; TGF-beta stimulated, 500 pg/mL final | 1.2% of 410,000 active; note: potency is the fitted concentration of half-maximal effect; % is set by controls: 0 for no effect and ±100 for the full control effect; nearly all actives have a fitted effect of over 65% in size
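Inhibition of TGF-beta-driven CAGA-GFP reporter expression in HEPG2 cells is measured by cellular GFP fluorescence after 18 h stimulation with 500 pg/mL recombinant TGF-beta in 1% FBS medium at 37 degrees C.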
HepG2 tox: counter-screen for TGF-b inhibitors: cytotoxicity in HepG2 cells; HepG2 CAGA-GFP viability, ATP luminescence, 18 h; Potency, µM (doses to about 46.1 µM), for the others: at the highest dose activity change, negative = cytotoxicity, hits mostly cytotoxic; 0.76% of 410,000 active; AID 588856; note: potency is the fitted concentration of half-maximal effect
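HepG2 CAGA-GFP cells (1000/well, DMEM with 1% FBS) received compound, then TGF-beta at 500 pg/mL final, and were incubated 18 hours at 37 degrees C. Viability was read by CellTiter-Glo luminescence. Media-only wells were set as complete cell-killing and DMSO as no toxicity.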
TDP1 cell CPT: growth inhibition of DT40 Tdp1-/-;hTDP1 cells with camptothecin (screen for TDP1 inhibitors). chicken DT40 Tdp1-/-;hTDP1 cells + 20 nM CPT, ATP luminescence, 48 h. Potency, µM (highest dose often 46.2 µM), for inactives: at the highest dose activity change, negative = growth inhibition, most hits filed as inhibitors. 12% of 420,000 active; note: potency is the fitted concentration of half-maximal effect; % is set by controls: 0 for no effect and ±100 for the full control effect; nearly all actives have a fitted effect of over 55% in size
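Chicken DT40 Tdp1-/- cells stably complemented with human TDP1 were seeded at 400 cells/well in medium containing 20 nM camptothecin, exposed to pin-transferred compounds, and grown at 37 °C for at least 48 hr. Viability was read as ATP luminescence.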
TDP1 inh: blocks human tyrosyl-DNA phosphodiesterase 1. Potency, µM (series often up to 130 µM), without a hit: at the highest dose activity change, negative = inhibition, usual class: inhibitors. recombinant TDP1, AlphaScreen DNA substrate cleavage. 0.28% of 350,000 active; note: potency is the fitted concentration of half-maximal effect; % is set by controls: 0 for no effect and ±100 for the full control effect; nearly all actives have a fitted effect of over 40% in size
Target sequence (Q9NUW8 whole entry, looked up): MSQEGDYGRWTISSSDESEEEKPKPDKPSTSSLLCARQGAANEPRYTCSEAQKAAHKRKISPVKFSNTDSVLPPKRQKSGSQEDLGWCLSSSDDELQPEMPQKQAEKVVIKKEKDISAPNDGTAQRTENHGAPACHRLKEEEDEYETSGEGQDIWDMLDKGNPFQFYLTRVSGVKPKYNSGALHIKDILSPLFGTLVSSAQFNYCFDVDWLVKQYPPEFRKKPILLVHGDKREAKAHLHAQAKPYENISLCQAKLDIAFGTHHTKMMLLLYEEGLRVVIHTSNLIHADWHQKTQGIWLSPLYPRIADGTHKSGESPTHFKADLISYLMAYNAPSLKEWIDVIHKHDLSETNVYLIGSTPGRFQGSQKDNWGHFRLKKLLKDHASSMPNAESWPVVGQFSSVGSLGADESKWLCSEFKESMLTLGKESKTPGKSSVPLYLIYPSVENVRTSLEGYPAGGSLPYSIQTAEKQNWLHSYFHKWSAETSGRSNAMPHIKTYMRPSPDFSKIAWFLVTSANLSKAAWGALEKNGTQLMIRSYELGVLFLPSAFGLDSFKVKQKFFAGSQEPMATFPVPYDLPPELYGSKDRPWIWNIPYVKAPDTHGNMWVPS
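E. coli-derived human Tdp1, 1 nM final. Cpd preinc 15 min RT; substrate 15 nM final, 5 min RT; AS bead mix 10 ug/ml final, 10 min RT. Signal loss = tyrosine-FITC cleavage. No-enzyme wells = max signal.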
TDP1 cell noCPT: qHTS for Inhibitors of human tyrosyl-DNA phosphodiesterase 1 (TDP1): qHTS in cells in absence of CPT; DT40 Tdp1-/- hTDP1 cells, no CPT, ATP luminescence, 48 h; Potency, µM (top dose mostly 46.2 µM), for the others: at the top dose activity change, negative = growth inhibition, most hits filed as inhibitors; 15% of 420,000 active; AID 686978, 2013; note: potency is the fitted concentration of half-maximal effect; % is set by controls: 0 for no effect and ±100 for the full control effect; nearly all actives have a fitted effect of over 55% in size
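Stably hTDP1-transfected Tdp1-null chicken DT40 cells were treated with library compounds minus camptothecin and grown for at least 48 hr at 37 °C, after which cellular ATP was quantified by luminescence.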
IL-1B inflam inh: blocks inflammasome-driven IL-1 beta release; activity change, % at 57.5 µM; 4.7% of 360,000 active; THP-1 LPS/ATP IL-1B secretion, AlphaLISA, 16 h; hits give low values; in the data active = activity change below about -50%; inconclusive = mostly about -30% to -49%; note: % is set by controls: 0 for no effect and ±100 for the full control effect
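Secreted IL-1B measured by AlphaLISA bead assay after 16 h compound exposure of THP-1 cells; compounds (final up to 57.5 uM) added 1 h before LPS (250 ng/mL) and ATP (1.25 mM) stimulation; lower signal means less secretion.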
The depositor's hits bear a star; ? = inconclusive; nt = not tested or not shown; [ ] = remark or other dose. Rows were chosen to be rich in hits. Some 18% of all compounds tested hit in one or more screens of this group. Unless noted, calls come from the whole dose curve; as a rule, active = well fitted curve in the direction sought with a large enough effect; inconclusive = small, poorly fitted or top-dose-only effect, or another doubt; inactive = no such curve, though single readings can be large; an effect the other way counts as inactive or inconclusive.

SMILES	TGFb SMAD3 inh	HepG2 tox	TDP1 cell CPT	TDP1 inh	TDP1 cell noCPT	IL-1B inflam inh
COc1ccc(-c2coc3c2c(C)cc2oc(=O)c(CC(=O)O)c(C)c23)cc1	-5%	-10%	10%	7%	-11%	nt
CCN(C[C@H]1N[C@@](Cc2ccccc2)(C(=O)OC)[C@H]2C(=O)N(Cc3ccccc3)C(=O)[C@@H]12)S(=O)(=O)c1ccc(C)cc1	1%	4%	16µM*	0%	21µM*	-25
CCc1ccccc1N(C)C(=O)c1cn(-c2cccc(OC)c2)c(=O)c2ccccc12	-19%	-18%	15µM*	1%	16µM*	nt
CCC(C)CNC(=O)c1[nH]c(C(F)(F)F)nc1-c1ccccc1 (configuration not stated)	-7%	-2%	-6%	nt	-4%	2
NC(=S)N=Nc1ccc(O)cc1	?	-6%	21µM*	nt	18µM*	0
Cc1ccc2cc(CCNC(=O)c3cccc([N+](=O)[O-])c3)c(=O)[nH]c2c1C	-13%	-11%	23µM*	1%	16µM*	0
Cc1ccc(Cl)cc1N1CCN(CC(=O)NC2CCCc3ccccc32)CC1 (configuration not stated)	?	-50%	?	0%	16µM*	-9
Cc1ccc(S(=O)(=O)N2CCN(C(=O)c3cc(C4CC4)nn3-c3ccccc3)CC2)cc1	-10%	-19%	?	nt	?	19
Cc1ccc(C)c(CS(=O)(=O)c2cn(CC(=O)N(C(C)C)C(C)C)c3ccccc23)c1	0%	-26%	15µM*	0%	12µM*	nt
CN1C=CC(C(C(N)=O)c2ccccc2)c2ccccc21 (configuration not stated)	0%	1%	24%	nt	?	12
COC(=O)N1CCC2(CC1)CN(C(=O)Nc1cccc(F)c1)C2	nt	nt	-5%	nt	-14%	nt
Cc1cccc(C(=O)N2CCCC(c3nc(-c4ccc(F)cc4)no3)C2)c1 (configuration not stated)	?	-3%	?	nt	?	-2
Nc1cccc(N)c1	nt	nt	nt	15%	nt	nt
COc1ccc(C2=NOC(C(=O)Nc3ccc4c(c3)OCCO4)C2)cc1OC (configuration not stated)	0%	-3%	-10%	nt	19%	?
COc1ccc(N2C(=O)Cc3cc(OC)c(OC)cc3C2c2ccc(F)cc2)cc1 (configuration not stated)	4%	-16%	23µM*	10%	?	nt
COCCN(CC(=O)Nc1cccc(C)c1C)C(=O)c1oc2ccccc2c1C	10%	-20%	-10%	-1%	?	-4
CCCCc1nc2c(c3c1CC(C)OC3)CN(CCC(C)C)CC2 (configuration not stated)	nt	nt	nt	5%[21 µM]	nt	nt
CC(C)COc1cccc(C(=O)Nc2ccc(CN3CCOCC3)cc2)c1	0%	-14%	23µM*	nt	?	-82*
O=C(Nc1ccccc1F)c1ccc(COc2ccc(Cl)cc2Cl)o1	10%	-7%	0%	-2%[56.1 µM]	-25%	-22
Cc1ccccc1C(=O)Nc1ccc(Br)c(C)n1	0%	-13%	?	7%	9.2µM*	-3
O=C(CCC1CCCN(C(=O)c2cccc(F)c2)C1)N1CCN(c2ccccn2)CC1 (configuration not stated)	0%	-14%	-28%	6%	-19%	0
C[C@H](CO)N1C[C@H](C)[C@@H](CN(C)Cc2ccccc2)Oc2c(NC(=O)Cc3ccccc3)cccc2C1=O	?	-33%	15µM*	4%	10µM*	-9
CN1CCC[C@@H]1CCNC(=O)c1c(-c2ccc3c(c2)OCO3)noc1-c1ccsc1	-6%	-19%	-15%	2%	-14%	-76*
